A selection: hits, their analogues and other compounds. The true share with any hit is near 2.5%.
ASK1 primary: inhibitors of human ASK1 kinase; AlphaScreen MKK6 phosphorylation by ASK1, luminescence; inhibition, % at 7.44 µM; 22,000 tested, 0.99% active; in the data active = inhibition above about 35%;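 also: 0% = median of compound wells and 100% = no enzyme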
ULK1 inh: human ULK1 kinase inhibition, primary screen; O75385; AlphaScreen Atg13 phosphorylation by ULK1, luminescence; 30,000 tested, 1.9% active; inhibition, % at 5.96 µM; in the data active = inhibition above about 43%;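 also: 0% = median of compound wells and 100% = no enzyme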
Numbers without * were called inactive; ! = not confirmed by another sample.

Screening COc1ccc(CCNc2nc(Nc3ccc(-n4ccnc4)cc3)nc3nc[nH]c23)cc1 returned ASK1 primary -17 and ULK1 inh 27.
For COc1cc(Nc2ncnc3nc(-c4ccc(C(N)=O)cc4)[nH]c23)cc(OC)c1OC the results were ASK1 primary 25 and ULK1 inh 6.
Cc1cncc2cccc(S(=O)(=O)N3CCCNC[C@@H]3C)c12 was read as ASK1 primary -9 and ULK1 inh 81*!.
`CC(C)n1cnc2c(NCCO)nc(Nc3cccc(N(C)C)c3)nc21` gave ASK1 primary 13 and ULK1 inh 20.
CC(C)n1cnc2c(Nc3ccc(N4CCOCC4)cc3)nc(Nc3cccc(N(C)C)c3)nc21 was read as ASK1 primary 35 and ULK1 inh 20.
Screening CNC(=O)c1cc(F)ccc1Nc1cc(Nc2cc(-c3cncnc3)nc(C)n2)ncc1C(F)(F)F returned ASK1 primary 9 and ULK1 inh 58*.
Screening CNC(=O)c1cc(F)ccc1Nc1cc(Nc2ccc(NC(C)=O)cc2)ncc1C(F)(F)F returned ASK1 primary 3 and ULK1 inh 79*.
Screening O=C(Nc1cnn(-c2cccc(CNc3ccc(N4CCOCC4)cc3)c2)c1)Nc1ccccc1Cl returned ASK1 primary 25 and ULK1 inh 49*.
Screening COc1cccc(COC(=O)Nc2c(F)cc(-c3cn[nH]c3)cc2N(C)C)c1 returned ASK1 primary -4 and ULK1 inh -41.
`OCCNc1nc(N2CCN(Cc3ccc4c(c3)OCO4)CC2)nc2c1ncn2C1CCCCC1` gave ASK1 primary 12 and ULK1 inh -10.
For Cc1cc(NCCO)nc(Nc2cccc(N(C)C)c2)n1 the results were ASK1 primary 6 and ULK1 inh -18.
Screening O=C(Nc1ccc(N2CCOCC2)cc1)c1cc(N2CCc3ccccc3C2)nc2ccccc12 returned ASK1 primary 0 and ULK1 inh 50*.
Cc1nc(Nc2cc(Nc3ccccn3)c(C(F)(F)F)cn2)cc(-c2cncnc2)n1 was read as ASK1 primary 22 and ULK1 inh 32.
Screening NC(=O)c1csc(-c2ccc(N3CCOCC3)nc2)n1 returned ASK1 primary -23 and ULK1 inh 8.
For COc1ccc(CCNc2nc(NC3CCN(Cc4ccccc4)CC3)nc3c2ncn3Cc2ccc(C(F)(F)F)cc2)cc1 the results were ASK1 primary 23 and ULK1 inh -5.
N#Cc1cc(-c2ccnc(Nc3ccc(N4CCNCC4)cc3)n2)cc(N2CCOCC2)c1 was read as ASK1 primary 34 and ULK1 inh 93*.
`CNS(=O)(=O)c1ccccc1Nc1nc(Nc2cc(OC)ccc2OC)ncc1Br` gave ASK1 primary -3 and ULK1 inh 64*.
For COc1cc(Nc2nc(NCCO)c3[nH]cnc3n2)cc(OC)c1OC the results were ASK1 primary -24 and ULK1 inh 63*.
For CN(c1ncccc1CNc1cc(Nc2ccc3c(c2)CC(=O)N3)ncc1C(F)(F)F)S(C)(=O)=O the results were ASK1 primary 12 and ULK1 inh 31.
Screening CCCNc1nc(Nc2ccc3ncccc3c2)nc2nc[nH]c12 returned ASK1 primary -27 and ULK1 inh 49*.
Screening C[n+]1c2cc(N)ccc2cc2ccc(N)cc21 returned ULK1 inh 71*.
CCN(CC)c1nc(NCCO)nc(Nc2ccc(N3CCOCC3)cc2)n1 was read as ASK1 primary -8 and ULK1 inh 2.
`O=C(Nc1ccc(N2CCOCC2)cc1)C1CCN(c2ccc(Nc3ccc4ncccc4c3)nn2)CC1` gave ASK1 primary -19 and ULK1 inh 49*.
Screening CNC(=O)c1ccccc1Nc1cc(Nc2ccc(C(=O)N(C)C)cn2)ncc1C(F)(F)F returned ASK1 primary -8 and ULK1 inh 89*.
`N[C@@H]1CC[C@@H](C(=O)Nc2ccc3cnccc3c2)C1` gave ASK1 primary -10 and ULK1 inh 34.
O=c1ccc(-c2ccc3cnc(Nc4ccc(-n5cnc(N6CCOCC6)n5)cc4)nc3c2)c[nH]1 was read as ASK1 primary -13 and ULK1 inh 34.
`CCN1CCN(c2c(Cl)cccc2NC(=O)c2ccccc2Cl)CC1` gave ASK1 primary 1 and ULK1 inh 7.
Screening CC(=O)Nc1ccc(Nc2cc(C)nc(N3CCN(Cc4ccc5c(c4)OCO5)CC3)n2)cc1 returned ASK1 primary 17 and ULK1 inh -5.
Cc1nn(-c2ccc(Br)cc2)c2c1C(c1cccs1)C(C#N)=C(N)O2 (stereo not drawn) was read as ULK1 inh 2.
O=C(NCCN1CCOCC1)c1csc(NC2CCN(Cc3ccccc3)CC2)n1 was read as ASK1 primary 1 and ULK1 inh 5.
For O=C(Nc1ccc(N2CCOCC2)cc1)c1csc(NC2CCC(O)CC2)n1 (stereo not drawn) the results were ASK1 primary 18 and ULK1 inh -3.
Screening CC(=O)OCC(=O)C1(O)CC[C@H]2[C@@H]3CCC4=CC(=O)CC[C@]4(C)[C@H]3C(=O)C[C@@]21C (stereo partly drawn) returned ULK1 inh -1.
For c1cncc(CNc2nc(Nc3ccc4c(c3)OCO4)c3ncn(-c4ccsc4)c3n2)c1 the results were ASK1 primary 29 and ULK1 inh 53*.
For CCN(CC)CCC(=O)N1c2ccccc2Sc2ccc(Cl)cc21 the results were ULK1 inh 37.
`COc1cc2nc(Nc3ccc(N4CCOCC4)cc3)nc(Nc3ccc(NC(C)=O)cc3)c2cc1OC` gave ASK1 primary 31 and ULK1 inh 4.
For Cc1ncn(-c2ccc(Nc3ncc(Cl)c(-c4ccnn4C)n3)cc2)n1 the results were ASK1 primary -8 and ULK1 inh 64*.
CN1CCN(c2ccc(-c3nc(NC4CCN(Cc5ccccc5)CC4)c4ncn(CCN5CCCC5=O)c4n3)cc2)CC1 was read as ASK1 primary 7 and ULK1 inh -3.
For CC(C)c1nc2ccc(-c3cnn(C)c3)cc2c(=O)[nH]1 the results were ASK1 primary -10 and ULK1 inh -3.
For CNC(=O)c1ccccc1Nc1cc(Nc2ccc(N3CCOCC3)cc2C)ncc1C(F)(F)F the results were ASK1 primary -18 and ULK1 inh 92*.
`c1cc(-n2cnc3c(Nc4ccc(N5CCOCC5)cc4)nc(Nc4ccc(N5CCOCC5)cc4)nc32)cs1` gave ASK1 primary 20 and ULK1 inh 20.
For N#Cc1cc(-c2ccnc(Nc3cccnc3)n2)cc(N2CCOCC2)c1 the results were ASK1 primary 0 and ULK1 inh 0.
CCN(CC)C(=O)C1CCCN(c2nc(NCCN3CCOCC3)c3ncn(C4CCCCC4)c3n2)C1 (stereo not drawn) was read as ASK1 primary 2 and ULK1 inh 3.
O=C1CCCN1CCCNc1nc(N2CCC(N3CCOCC3)CC2)nc2c1ncn2C1CCCCC1 was read as ASK1 primary 12 and ULK1 inh 9.
`c1cc2cc(NC3CCNCC3)ccc2cn1` gave ASK1 primary -1 and ULK1 inh 11.
`O=C(Nc1ccccc1)c1cc(NC2CCC(O)CC2)nc2ccccc12` (stereo not drawn) gave ASK1 primary 1 and ULK1 inh 1.
Screening c1cc(N2CCOCC2)ccc1Nc1nc(NCCN2CCOCC2)c2ncn(C3CCCCC3)c2n1 returned ASK1 primary 16 and ULK1 inh 0.
For Cc1ncn(-c2ccc(Nc3ncc4cccc(-c5ccnc(N6CCOCC6)c5)c4n3)cc2)n1 the results were ASK1 primary 24 and ULK1 inh 16.
For c1ccc(-c2cc(N3CCN(c4ccccn4)CC3)nc(-c3ccccn3)n2)nc1 the results were ULK1 inh -19.
Screening Cc1nn(C)c(C)c1-c1nc(NCCc2ccc(O)cc2)c2ncn(Cc3ccc(C(F)(F)F)cc3)c2n1 returned ASK1 primary -10 and ULK1 inh -34.
For Cc1nc(C)n(-c2ccc(Nc3nccc(-c4cc(-n5cncn5)cc(-n5cncn5)c4)n3)cc2)n1 the results were ASK1 primary 10 and ULK1 inh 17.

Screening data from PubChem.
